This is an account of results in ChEMBL document CHEMBL3433997, “St. Jude Leishmania screening dataset” (2016).

What all share (type): functional
Assay [1] deals with Solute carrier family 2, facilitated glucose transporter member 1 (Homo sapiens) (UniProt P11166). In words: ST_JUDE_LEISH: Cytotoxicity at 2uM final concentration against transgenic Leishmania Mexicana promastigotes LmGLUT1 that are glucose transport deficient and complemented with the human glucose transporter GLUT1. Activity is measured by DNA content using SYBR green in vitro.
Solute carrier family 2, facilitated glucose transporter member 1 (Homo sapiens), sequence (P11166 whole entry): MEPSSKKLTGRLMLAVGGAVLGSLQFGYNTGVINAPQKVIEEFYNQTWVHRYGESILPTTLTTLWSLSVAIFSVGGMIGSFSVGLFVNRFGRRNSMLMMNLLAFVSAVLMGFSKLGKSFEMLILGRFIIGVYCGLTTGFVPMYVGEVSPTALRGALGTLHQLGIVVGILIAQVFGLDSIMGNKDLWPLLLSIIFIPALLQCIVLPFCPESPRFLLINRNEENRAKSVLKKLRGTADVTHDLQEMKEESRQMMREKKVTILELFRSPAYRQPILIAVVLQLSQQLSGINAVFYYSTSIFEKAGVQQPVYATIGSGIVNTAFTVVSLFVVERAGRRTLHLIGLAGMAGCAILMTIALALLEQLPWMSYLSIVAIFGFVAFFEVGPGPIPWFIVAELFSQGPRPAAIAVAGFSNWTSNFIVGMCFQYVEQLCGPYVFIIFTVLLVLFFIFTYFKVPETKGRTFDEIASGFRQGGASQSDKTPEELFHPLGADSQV

In assay [2] the target is Hexose transporter 1 (Plasmodium falciparum) (UniProt O97467). In words: ST_JUDE_LEISH: Cytotoxicity at 2uM final concentration against transgenic Leishmania Mexicana promastigotes LmPfHT that are glucose transport deficient and complemented with the Plasmodium falciparum hexose transporter. Activity is measured by DNA content using SYBR green in vitro.
The target of assay [3] is Glucose transporter (Leishmania mexicana) (UniProt O61059). Put plainly: ST_JUDE_LEISH: Cytotoxicity at 2uM final concentration against transgenic Leishmania Mexicana promastigotes LmGT2 that are glucose transport deficient and complemented with the L. Mexicana glucose transporter 2. Activity is measured by DNA content using SYBR green in vitro.

For the compound `O=C(/C=C/c1ccc(Cl)c(Cl)c1)N1CCC(CN2CCC(Cc3c[nH]c4ccccc34)CC2)CC1`, the inhibition (commonly the relative decrease from the control value, in per cent) was found to be 4.43% in assay [1], 4.8% in assay [2] and 3.96% in assay [3].
In the same order, the values of `Cc1cc(CNCCCCCCCNCc2ccc(Cl)cc2)ccc1O` are 0.64%, 3.98% and 0.81%.
In the same order, the values of `Cc1cc(NC(=O)CCN2CCN(c3cccc(Cl)c3Cl)CC2)ccc1N1CCN(C(C)C)CC1` are -0.22%, -0.39% and -2.11%.
In the same order, the values of `COc1cc(Cc2cnc(N)nc2N)cc(OCCn2ccccc2=O)c1OC` are 2.42%, 2.33% and 1.46%.
In the case of `COc1ccccc1C1CCN(C2CCC(NC(=O)/C=C/c3cc(F)c(F)cc3F)CC2)CC1` (stereo not given), the inhibition in assay [1] amounted to 2.17%; in assay [2], 2.98%; in assay [3], 2.21%.
In the same order, the values of `CN1CCN(c2ccnc3ccc(NC(=O)Nc4ccc(Br)cc4)cc23)CC1` are -0.59%, 0.3% and 0.32%.
`Fc1cccc(COc2ccc(Nc3ncnc4sc(C#CCNC5CCC5)cc34)cc2Cl)c1`: the inhibition worked out at 6.7% in assay [1], 5.05% in assay [2] and 2.46% in assay [3].
In the same order, the values of `O=C(Nc1cccc(-c2nn3ncccc3c2-c2ccnc(Nc3ccccc3)n2)c1)c1c(F)cccc1F` are 3.26%, 11% and 2.04%.
With `O=C(NC1CCN(c2ccnc3ccccc23)C1)c1cccc(C(F)(F)F)c1` (stereo not given), the inhibition in assay [1] was 2.99%; in assay [2], 1.24%; in assay [3] it was 1.91%.
In the same order, the values of `CCC(C)CN1CCN(c2ccc(NC(=O)c3cccs3)cc2)CC1C` (stereo not given) are 0.37%, 0.02% and 1.01%.
In the same order, the values of `CC1(C)N=C(NC(=O)c2ccc([N+](=O)[O-])cc2)N=C(N)N1OCc1ccc2ccccc2c1` are 3.85%, 4.18% and -0.07%.
In the same order, the values of `CN(C)Cc1c(O)ccc2[nH]c(-c3cccc(F)c3)nc12` are 2.87%, 2.53% and 0.64%.
On to `CN1CCC(NCc2ccc(-c3cccc(S(=O)(=O)NCCc4ccccn4)c3)cc2)CC1`, for which the inhibition in assay [1] was 0.27%; in assay [2], -0.63%; in assay [3], 1.83%.
In the same order, the values of `Cc1nc(N)nc(N)c1OCc1cccc2c1ccc1ccccc12` are 3.53%, 6.28% and 2.84%.
In the case of `O=C(Cn1c(CCc2cccc(F)c2F)nc(=O)c2ccccc21)N(Cc1ccc(-c2ccc(C(F)(F)F)cc2)cc1)C1CCN(C2=NCCS2)CC1`, the results for the inhibition in assay [1], in assay [2] and in assay [3] were 3.56%, 4.28% and 4.67%, respectively.
In the same order, the values of `Nc1nc(N)c2c(Cl)c(CNc3cccc(C(=O)O)c3)ccc2n1` are 3.95%, 2.84% and 3.26%.
In the same order, the values of `CC(Cc1ccc(COc2ccc(CC(CO)NCCc3cccc(Cl)c3)cc2)cc1)NCCc1cccc(Cl)c1` (stereo not given) are 51.7%, 38.4% and 69.3%.
`Oc1cc2c(cc1CN1CCN(Cc3ccccc3F)CC1)CCC2`: the inhibition was 1.19% in assay [1], -1.37% in assay [2] and 2.62% in assay [3].
As for `COc1cccc(C(=O)NCCc2cccc(Cl)c2)c1OCc1ccccc1`, the inhibition is 0.04% in assay [1], -0.53% in assay [2] and -0.7% in assay [3].
In the same order, the values of `O=C(CN1CCC(NCc2cnc(-c3ccc(Cl)cc3)[nH]2)CC1)N1CCc2ccccc21` are -1.03%, 0.65% and 0.77%.
In the same order, the values of `CN1CCC(Oc2ccc(CN3CC[C@H](NC(=O)c4ccc(Cl)c(Cl)c4)C3)c3ccccc23)C1` (stereo not given in full) are 2.7%, 4.41% and 3.37%.
In the same order, the values of `CCOc1ccccc1CON1C(N)=NC(N)=NC1(C)C` are 4.48%, 3.69% and 7.54%.
For the compound `CCN(CC)CCN(Cc1ccc(-c2ccc(C(F)(F)F)cc2)cc1)C(=O)Cn1c(CCc2cccc(F)c2F)cc(=O)cc1-c1ccccc1`, the results for the inhibition in assay [1], in assay [2] and in assay [3] were 1.88%, 3.45% and -1.71%, respectively.
In the same order, the values of `CCC[C@@H]([C@@H](CC1CCCCC1)C(=O)N[C@H](C(=O)Nc1nccs1)C(C)(C)SCCNC(=O)OCC)N(O)C=O` are 3.35%, 4.46% and 4.28%.
In the same order, the values of `CCCC[C@@H](C(=O)NCCc1ccc(Cl)cc1)N1C(=O)CCC1C(=O)Nc1ccc(Cl)c(Cl)c1` (stereo not given in full) are -0.33%, 2.4% and 0.19%.
In the same order, the values of `Cc1cccc(N2CCN(C3CCC(NC(=O)c4cc5ccccc5[nH]4)CC3)CC2)c1C` (stereo not given) are 2.31%, 1.82% and 1.43%.
As to `CCN(CC)CCCCNc1cc(-c2[nH]c(C(C)(C)C)nc2-c2ccc3cc(OC)ccc3c2)ccn1`, the inhibition is 4.69% in assay [1], 4.79% in assay [2] and 1.94% in assay [3].
In the same order, the values of `COc1ccc(NC(C)C(=O)Nc2ccc(Br)cc2)cc1S(=O)(=O)N1CCCCC1` (stereo not given) are -1%, 1.34% and 1.93%.
Regarding `CN1CCN(c2ccnc3ccc(NC(=O)Nc4ccc(Cl)c(Cl)c4)cc23)CC1`, the inhibition turned out to be 6.24% in assay [1], 6.07% in assay [2] and 6.56% in assay [3].
For the compound `Cc1cc(C)cc(OCC(O)CN(Cc2cc(Cl)cc(Cl)c2)C(=O)Nc2ccc([N+](=O)[O-])cc2)c1` (stereo not given), the inhibition in assay [1] came out at 4.12%; in assay [2], 3.99%; in assay [3] it was 5.26%.
Turning to `Cc1ccc2nc(-c3ccc(C(=O)NC4CCN(Cc5ccccc5)CC4)s3)[nH]c2c1`, the inhibition in assay [1] is -1.39%; in assay [2], 1.8%; in assay [3], 1.22%.
In the same order, the values of `c1ccc(Nc2nc(-c3ccccn3)cs2)nc1` are -0.62%, 0.38% and -2.43%.
In the case of `O=C(N[C@@H](Cc1ccccc1)C(=O)NCCN1CCCC1)c1ccc(O)c(-c2ccc(Cl)c(Cl)c2)c1`, the inhibition was found to be 7.15% in assay [1], 3.32% in assay [2] and 6.16% in assay [3].
In the same order, the values of `O=C(/C=C/c1cccc(C(F)(F)F)c1)NCCCCCN1CCC(c2c[nH]c3ccccc23)CC1` are 4.06%, 3.58% and 1.4%.
On to `COc1ccc(CNC(=O)Nc2cccc(-c3csc(NC(=N)N)n3)c2)cc1`, for which the inhibition in assay [1] was -2.22%; in assay [2] it was -0.98%; in assay [3], 1.03%.
